# Screening results from PubChem.
# IL-1B inflam inh – qHTS for Inhibitors of Inflammasome Signaling: IL-1-beta AlphaLISA Primary Screen | THP-1 LPS/ATP IL-1B secretion, AlphaLISA, 16 h; stronger effect = lower value | activity change, % at 57.5 µM | hit rate 4.7% among 360,000 | AID 743279, 2014; in the data active = activity change below about -50%; inconclusive = mostly about -30% to -49%; note: % is set by controls: 0 for no effect and ±100 for the full control effect
#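 THP-1 cells pretreated 1 hr with compounds (up to 57.5 uM final), then stimulated with LPS (250 ng/mL final) plus ATP (1.25 mM final); secreted IL-1B measured by AlphaLISA after 16 hr, decreased signal indicating inhibition.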
# S-ASM inh – Inhibitors of Secretory Acid Sphingomyelinase (S-ASM): qHTS; Sphingomyelin phosphodiesterase (Homo sapiens), P17405; Potency, µM (titrated, usually from 57.5 µM), without a hit: at the highest dose activity change, negative = inhibition, actives largely listed as inhibitors; hit rate 0.006% among 340,000; placental ASM, HMU-PC fluorogenic substrate, 60 min; note: potency is the fitted concentration of half-maximal effect
# Target sequence (P17405 47-631 limits assumed): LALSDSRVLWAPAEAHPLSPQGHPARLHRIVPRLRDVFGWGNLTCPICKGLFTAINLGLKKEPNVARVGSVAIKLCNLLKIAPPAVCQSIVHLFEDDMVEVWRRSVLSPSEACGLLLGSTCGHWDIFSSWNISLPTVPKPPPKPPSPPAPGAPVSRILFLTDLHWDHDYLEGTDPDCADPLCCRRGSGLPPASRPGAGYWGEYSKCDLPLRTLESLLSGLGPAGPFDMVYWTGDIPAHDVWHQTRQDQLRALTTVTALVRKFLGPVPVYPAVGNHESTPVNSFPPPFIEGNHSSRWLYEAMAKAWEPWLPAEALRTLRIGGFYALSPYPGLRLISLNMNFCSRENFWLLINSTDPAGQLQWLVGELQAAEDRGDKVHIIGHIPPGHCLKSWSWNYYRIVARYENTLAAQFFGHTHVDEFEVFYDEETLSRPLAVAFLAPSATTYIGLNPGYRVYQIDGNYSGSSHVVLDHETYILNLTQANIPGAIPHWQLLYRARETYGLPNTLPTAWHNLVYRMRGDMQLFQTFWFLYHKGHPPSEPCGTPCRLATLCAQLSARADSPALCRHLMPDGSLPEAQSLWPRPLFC
#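 Fluorescence read-out (Ex 386 nm, Em 447 nm) after stopping the reaction at pH 10. Enzyme: ASM from human placenta; substrate HMU-PC0, 9 uM final; 60 min, 37 °C. Compound preincubation 10 min, ambient temperature.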
# TDP1 cell noCPT – qHTS for Inhibitors of human tyrosyl-DNA phosphodiesterase 1 (TDP1): qHTS in cells in absence of CPT | DT40 Tdp1-/- hTDP1 cells, no CPT, ATP luminescence, 48 h | Potency, µM (doses to about 46.2 µM), for the others: at the highest dose activity change, negative = growth inhibition, usual class: inhibitors | hit rate 15% among 420,000 | AID 686978, 2013; note: potency is the fitted concentration of half-maximal effect; % is set by controls: 0 for no effect and ±100 for the full control effect; nearly all actives have a fitted effect of over 55% in size
#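 Cells were dispensed at 400 per well, compounds added by pin tool, plates incubated ≥48 hr at 37 °C, then CellTiter-Glo added for 30 min at room temperature before luminescence reading. Line: DT40 Tdp1-/- complemented with hTDP1; camptothecin omitted.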
# HepG2 viability – qHTS for Inhibitors of TGF-b: Cytotox Counterscreen | HepG2 CAGA-GFP viability, ATP luminescence, 18 h | AID 588856, 2011 | hit rate 0.76% among 410,000 | Potency, µM (top dose mostly 46.1 µM), inactives show at the top dose activity change, negative = cytotoxicity, usual class: cytotoxic; note: potency is the fitted concentration of half-maximal effect
#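 HepG2 CAGA-GFP cells (1000/well, DMEM with 1% FBS) received compound, then TGF-beta at 500 pg/mL final, and were incubated 18 hours at 37 degrees C. Viability was read by CellTiter-Glo luminescence. Media-only wells were set as complete cell-killing and DMSO as no toxicity.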
# TGFb SMAD3 inh – qHTS for Inhibitors of TGF-b; Potency, µM (top dose mostly 46.1 µM), inactives show top-dose activity, negative = inhibition, hits mostly inhibitors; HepG2 CAGA-GFP TGF-b/SMAD3 reporter, GFP fluorescence, 18 h; TGF-beta stimulated, 500 pg/mL final; hit rate 1.2% among 410,000; AID 588855, 2011; note: potency is the fitted concentration of half-maximal effect; % is set by controls: 0 for no effect and ±100 for the full control effect; nearly all actives have a fitted effect of over 65% in size
#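 First, reporter cells (HEPG2 CAGA-GFP) rested 2 h at 37 degrees C. Next, compounds were pinned in and TGF-beta added to 500 pg/mL final. After 18 h, GFP was imaged per cell and summed per well.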
# DT40 TDP1 CPT – qHTS for Inhibitors of human tyrosyl-DNA phosphodiesterase 1 (TDP1): qHTS in cells in presence of CPT; chicken DT40 Tdp1-/-;hTDP1 cells + 20 nM CPT, ATP luminescence, 48 h; Potency, µM (titrated, usually from 46.2 µM), for the others: at the highest dose activity change, negative = growth inhibition, actives largely listed as inhibitors; hit rate 12% among 420,000; note: potency is the fitted concentration of half-maximal effect; % is set by controls: 0 for no effect and ±100 for the full control effect; nearly all actives have a fitted effect of over 55% in size
#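 Cell growth measured by CellTiter-Glo luminescence after a minimum 48 h, 37 C compound exposure with 20 nM CPT in Tdp1-knockout DT40 cells stably expressing hTDP1, seeded 400/well; qHTS titration format.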
# * = called active by the depositor; i = inactive; ? = inconclusive; . = no result given; ! = repeats disagree. Only some compounds are listed: those with a hit (about 19% of all), similar ones and a draw of the others. Unless noted, calls come from the whole dose curve; as a rule, active = well fitted curve in the direction sought with a large enough effect; inconclusive = small, poorly fitted or top-dose-only effect, or another doubt; inactive = no such curve, though single readings can be large; an effect the other way counts as inactive or inconclusive.
SMILES,IL-1B inflam inh,S-ASM inh,TDP1 cell noCPT,HepG2 viability,TGFb SMAD3 inh,DT40 TDP1 CPT
COc1ccc(CNC(=O)Cn2cccc2C(=O)c2ccccc2)cc1,2.2,-2.2%,19.8%,-1.6%,12.2%,-22.4%
Cn1c2ccccc2c2cnn(CC(=O)N3CCCCC3)c(=O)c21,-10.6,-1.1%,-5.7%,-14.5%,1.9%,-24.8%
CN(C)CCNC(=O)c1cccc(-c2cnc3c(NC=O)cc(-c4cc(F)c(F)c(F)c4)cn23)c1,81.5,.,3.26µM*,-112.3%,?,4.11µM*
CC1Nc2nc(N(C)C)[nH]c(=O)c2NC1C (stereo not given),30.5,177.5%,?,34.8%,0.0%,25.9µM*
C=CCN1C(=O)C(Cc2ccc(SC(F)F)cc2)SC1=Nc1ccc(C(=O)O)cc1 (stereo not given),?,-0.4%,-7.3%,-10.3%,-1.1%,2.4%
COc1ccc(C(CC(=O)NCc2ccc(Cl)cc2)N2Cc3ccccc3C2=O)cc1OC (stereo not given),.,.,13µM*,1.2%,-11.9%,18.4µM*
CSc1nnc(-c2sc3cc(C(F)(F)F)cnc3c2-c2ccccc2)n1C,9.8,-5.9%,16.4µM*,-3.3%,-54.3%,4.61µM*
CCOc1ccc(CCNC(=O)CSc2nnnn2C)cc1OCC,16.9,2.1%,11.5%,-0.2%,1.6%,4.4%
CC(NC(=O)CCl)c1ccccc1Br (stereo not given),-96.3*,5.4%,14.6µM*,-7.1%,-3.9%,?
Cc1ccc(C)c(CN2CCC3(CCC(CNC(=O)c4ccnn4C)O3)CC2)c1 (stereo not given),.,.,-28.2%,.,.,-6.0%
C[C@H](CO)N1C[C@H](C)[C@H](CN(C)C(=O)c2ccc(N3CCN(C)CC3)cc2)OCc2cnnn2CCCC1=O,-17.9,.,?,-9.4%,-3.3%,-16.6%
Cn1cc(-c2cc3n(n2)CCC(=O)N3CCCC(=O)Nc2ccccc2Cl)c2ccccc21,.,.,18.4µM*,-37.1%,?,18.4µM*
COc1ccc(C(CC(=O)NCc2ccco2)c2ccc(F)cc2)cc1 (stereo not given),-3.4,0.6%,-3.7%,-12.2%,0.0%,-25.8%
CCc1ccc(C(=O)NNC(=O)OC)cc1,6.4,-3.2%,29.1µM*,-23.6%,-6.1%,?
O=C(Cn1c(=O)c2cccn2c2ccc(F)cc21)N1CCN(c2ccccc2F)CC1,.,.,-20.1%,-20.2%,0.0%,-18.8%
Cc1cc(N2CCN(c3ccc(F)cc3)CC2)nc(-c2ccccc2)n1,-19.6,-8.6%,8.2µM*,-14.1%,0.0%,9.2µM*
COc1ccc(N2CC(C(=O)NC3CCCCC3)CC2=O)cc1 (stereo not given),5.9,-13.9%,-0.7%,1.1%,2.5%,-1.9%
CCCc1ccc(C(O)c2ncc(-c3ccccc3C)[nH]2)cc1 (stereo not given),-6.9,.,?,-38.3%,-8.6%,?
COc1ccccc1CN(C)CC(=O)Nc1cccc(S(=O)(=O)N2CCCC2)c1,-15.5,-0.2%,23.1µM*,-16.6%,-1.5%,?
CC(NC(=S)NCCc1ccccc1)C(c1cccs1)N1CCN(Cc2ccccc2)CC1 (stereo not given),-24.0,2.2%,?,-43.4%,?,16.4µM*
Cc1ccccc1-c1nc(CS(=O)(=O)CC(=O)NCC(C)c2ccccc2)c(C)o1 (stereo not given),.,.,16.4µM*,-17.3%,?,?
CCc1nc(NC(C)(C)C)c2cnn(-c3ccccc3)c2n1,2.2,-5.6%,18.4µM*,-58.9%,?,?
Cc1cccc(NC(=O)CCS(=O)(=O)c2cc3c(cc2Cl)NC(=O)CO3)c1,0.0,0.1%,?,0.5%,-0.3%,18.4µM*
Cc1ccc(Cl)cc1N1CCN(CCCNC(=O)c2nnc(Cc3cccc(Cl)c3)o2)CC1,.,.,10.3µM*,-83.3%,?,20.6µM*
O=C(NCCN1C(=O)S/C(=C\c2ccccc2)C1=O)c1cc(S(=O)(=O)N2CCOCC2)c(Cl)cc1Cl,-16.8,-3.4%,4.11µM*,-8.0%,0.0%,20.6µM*
SMILES,IL-1B inflam inh,S-ASM inh,TDP1 cell noCPT,HepG2 viability,TGFb SMAD3 inh,DT40 TDP1 CPT
O=C(Cc1ccc(Cl)c(Cl)c1)Nc1cccc(S(=O)(=O)N2CCOCC2)c1,-80.3*,-4.8%,?,-28.9%,-8.6%,?
Fc1ccc(/C=N/Nc2cc(N3CCOCC3)ncn2)cc1,-27.4,2.5%,-10.4%,-10.7%,-4.8%,-24.7%
CCOc1ccc(C(=O)c2oc3ccccc3c2NC(=O)c2cc(-c3ccccc3)on2)cc1,.,.,-2.7%,-0.5%,19.4%,0.6%
CCN(CC)Cc1c(O)c(Cl)cc2c3c(c(=O)oc12)CCCC3,12.1,i,?,14.9%,2.1%,?
O=C(NCC(=O)N1CCCCC1)c1ccc(Br)o1,3.3,2.8%,-119.4%,-33.6%,0.0%,4.1%
CCOC(=O)C1CCCN(C(=O)c2ccc3c(c2)N(Cc2ccccc2)C(=O)c2ccccc2S3=O)C1 (stereo not given),0.0,3.4%,18.4µM*,-1.4%,10µM*,?
COc1ccc(C(=O)c2nccc3cc(OC)c(OC)cc23)cc1OC,65.9,-1.1%,?,-25.5%,-4.3%,?
Cc1ccc(S(=O)(=O)N2C[C@H]3N(C(=O)OC(C)C)N(C(=O)OC(C)C)C[C@H](OC(=O)NCc4ccco4)[C@@]3(O)C2)cc1,-1.7,.,23.1µM*,1.0%,8.8%,?
C[C@H](CO)N1C[C@H](C)[C@@H](CN(C)CC2CCOCC2)Oc2cc(C#Cc3ccccc3F)ccc2S1(=O)=O,-19.0,.,9.2µM*,-21.3%,?,18.4µM*
C[C@@H](NCCc1ccc(O)cc1)[C@@H](O)c1ccc(O)cc1,-4.9,1.1%,-1.8%,-2.5%,0.9%,8.3%
COc1ccccc1-c1cn(C(C)(C)C)nc1C,-4.0,0.0%,-12.2%,2.3%,14.0%,19.7%
O=C(Nc1cccc(Br)c1)c1ccc2c(c1)SC1=NS(=O)(=O)CCN12,-61.7*,?,29.1µM*,-14.3%,17.9%,23.1µM*
CN(C)c1ccc(CNC(=O)c2ccc(NC(=O)N3CCCCc4ccccc43)cc2)cc1,.,.,?,-15.6%,-17.7%,?
O=C(Cc1ccc(-c2ccccc2)cc1)NNC(=S)NCc1ccco1,18.5,-0.5%,16.4µM*,-6.9%,-0.2%,?
